According to PubChem BioAssay AID1159580 (chemical genetic matrix, 2015):
Several values for one entry are separate records, joined by “and”; a condition that tells them apart may be missing. Equal entries are not always repeated. The campaign covered roughly 5,500 compounds. About 2,000 (36%) were called active. Roughly 18% stayed inconclusive and do not appear here. No stated cut-off is given here; in the data, active means normalized growth mostly below about 0.91 (no sharp cut-off); inconclusive means no clear call, values can overlap the other calls; inactive means mostly above about 0.92. The list shows a part of the results.

Test: chemical genetic growth profiling, strain panel (AID 1159580);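 further: tested at 20 µM; growth read once vehicle control cultures reached saturation at 30 °C; 1 = growth at the plate median or of vehicle wells; lower values mean less growth of the strain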
Conditions: S. cerevisiae deletion strains, growth OD

Measured: normalized growth

Cc1c(N(C)CS(=O)(=O)O)c(=O)n(-c2ccccc2)n1C
inactive: locus YAL021C, strain ccr4, hits give low values 1.01 | locus YAL026C, strain drs2, hits give low values 1.01 | locus YAL030W, strain snc1, hits give low values 1.01 | locus YBL061C, strain skt5, hits give low values 1.01 | locus YBR009C, strain hhf1, hits give low values 1 | locus YBR021W, strain FUR4, hits give low values 0.991 | locus YBR023C, strain chs3, hits give low values 1.01 | locus YBR171W, strain sec66, hits give low values 1.02 | locus YBR229C, strain ROT2, hits give low values 0.989 | locus YBR231C, strain swc5, hits give low values 1.02 | locus YBR279W, strain paf1, hits give low values 1.04 | locus YCL011C, strain gbp2, hits give low values 1.01 | locus YCL016C, strain dcc1, hits give low values 1.01 | locus YCL029C, strain bik1, hits give low values 0.992 | locus YCL061C, strain MRC1, hits give low values 1.01 | locus YCL069W, strain vba3, hits give low values 1.01 | locus YCR088W, strain abp1, hits give low values 1.01 | locus YDL005C, strain med2, hits give low values 1.01 | locus YDL035C, strain GPR1, hits give low values 1 | locus YDL040C, strain nat1, hits give low values 1.01 | locus YDL074C, strain BRE1, hits give low values 1.06 | locus YDL101C, strain DUN1, hits give low values 1 | locus YDL134C, strain PPH21, hits give low values 0.979 | locus YDL185W, strain tfp1, hits give low values 0.992 | locus YDL192W, strain arf1, hits give low values 0.982 | locus YDR001C, strain nth1, hits give low values 1.01 | locus YDR069C, strain doa4, hits give low values 1.01 | locus YDR101C, strain arx1, hits give low values 1.03 | locus YDR137W, strain rgp1, hits give low values 1.01 | locus YDR159W, strain sac3, hits give low values 1 | locus YDR162C, strain NBP2, hits give low values 0.987 | locus YDR195W, strain ref2 1.01 | locus YDR297W, strain sur2, hits give low values 1.01 | locus YDR318W, strain mcm21, hits give low values 0.976 | locus YDR334W, strain swr1, hits give low values 1.01 | locus YDR335W, strain msn5, hits give low values 1.01 | locus YDR388W, hits give low values 0.982 | locus YDR392W, strain spt3, hits give low values 1.01 | locus YDR502C, strain sam2, hits give low values 1 | locus YEL003W, strain gim4, hits give low values 1.01 | locus YEL037C, strain rad23, hits give low values 1.01 | locus YEL061C, strain CIN8 (second series), hits give low values 1.02 | locus YEL061C, strain CIN8, hits give low values 0.999 | locus YER015W, strain faa2, hits give low values 1.01 | locus YER016W, strain bim1, hits give low values 1.01 | locus YER110C, hits give low values 0.994 | locus YER111C, strain swi4, hits give low values 1.01 | locus YER155C, strain BEM2 (second series), hits give low values 1.02 | locus YER155C, strain BEM2, hits give low values 0.992 | locus YER167W, strain BCK2, hits give low values 0.979 | locus YFR010W, strain ubp6, hits give low values 1.02 | locus YGL078C, strain dbp3, hits give low values 0.985 | locus YGL086W, strain mad1, hits give low values 0.995 | locus YGL167C, strain pmr1, hits give low values 1.01 | locus YGL173C, strain kem1, hits give low values 1.02 | locus YGL227W, strain vid30, hits give low values 1.01 | locus YGL240W, strain doc1, hits give low values 1.03 | locus YGL248W, strain PDE1, hits give low values 0.991 | locus YGL253W, strain hxk2, hits give low values 1.01 | locus YGR135W, strain pre9, hits give low values 0.96 | locus YGR252W, strain gcn5, hits give low values 0.968 | locus YHR013C, strain ard1, hits give low values 0.999 | locus YHR027C, strain rpn1, hits give low values 1.01 | locus YHR030C, strain SLT2, hits give low values 0.984 and 1 | locus YHR079C, strain IRE1 (second series), hits give low values 0.986 | locus YHR079C, strain IRE1, hits give low values 0.98 | locus YHR094C, strain hxt1, hits give low values 0.985 | locus YHR129C, strain ARP1, hits give low values 0.988 | locus YHR142W, strain chs7, hits give low values 1.02 | locus YHR200W, strain rpn10, hits give low values 0.981 | locus YIL066C, strain RNR3, hits give low values 0.998 | locus YIL073C, strain SPO22, hits give low values 0.997 | locus YIL125W, strain kgd1, hits give low values 0.993 | locus YIR030C, strain dcg1, hits give low values 0.982 | locus YJL092W, strain hpr5, hits give low values 1.01 | locus YJL095W, strain BCK1 (second series), hits give low values 1.02 | locus YJL095W, strain BCK1, hits give low values 1 and 0.996 | locus YJL115W, strain asf1, hits give low values 1 | locus YJL129C, strain trk1, hits give low values 1.01 | locus YJL134W, strain LCB3, hits give low values 0.986 | locus YJL154C, strain vps35, hits give low values 1.01 | locus YJL164C, strain tpk1, hits give low values 1.01 | locus YJL166W, strain qcr8, hits give low values 1.02 | locus YJL168C, strain set2, hits give low values 0.989 | locus YJL187C, strain SWE1 (second series), hits give low values 0.997 | locus YJL187C, strain SWE1, hits give low values 1.01 | locus YJR043C, strain POL32, hits give low values 1 | locus YJR066W, strain TOR1, hits give low values 0.946
